# Data reported in PubChem BioAssay AID2796 (The Scripps Research Institute Molecular Screening Center, 2010).
# In all, about 320,000 compounds went through this assay and about 8,000 (2.5%) were called active. The sample holds actives, similar compounds and a random draw of the others, so the mix is not that of the screen. A number with no mark means an inactive call. Rule as the data show it: active = activation above about 47%; inactive = the rest.
# Biological target: Aryl hydrocarbon receptor (Homo sapiens) (UniProt P35869)
# Experiment: AHR activators, primary screen, cell-based, luminescence, luciferase reporter, human (AID 2796);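 also: 0% = vehicle wells and 100% = reference agonist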
# Conditions: AHR-responsive luciferase reporter cells, at 5 µM, active compounds read high
# Sequence of Aryl hydrocarbon receptor (Homo sapiens) (P35869 whole entry, looked up): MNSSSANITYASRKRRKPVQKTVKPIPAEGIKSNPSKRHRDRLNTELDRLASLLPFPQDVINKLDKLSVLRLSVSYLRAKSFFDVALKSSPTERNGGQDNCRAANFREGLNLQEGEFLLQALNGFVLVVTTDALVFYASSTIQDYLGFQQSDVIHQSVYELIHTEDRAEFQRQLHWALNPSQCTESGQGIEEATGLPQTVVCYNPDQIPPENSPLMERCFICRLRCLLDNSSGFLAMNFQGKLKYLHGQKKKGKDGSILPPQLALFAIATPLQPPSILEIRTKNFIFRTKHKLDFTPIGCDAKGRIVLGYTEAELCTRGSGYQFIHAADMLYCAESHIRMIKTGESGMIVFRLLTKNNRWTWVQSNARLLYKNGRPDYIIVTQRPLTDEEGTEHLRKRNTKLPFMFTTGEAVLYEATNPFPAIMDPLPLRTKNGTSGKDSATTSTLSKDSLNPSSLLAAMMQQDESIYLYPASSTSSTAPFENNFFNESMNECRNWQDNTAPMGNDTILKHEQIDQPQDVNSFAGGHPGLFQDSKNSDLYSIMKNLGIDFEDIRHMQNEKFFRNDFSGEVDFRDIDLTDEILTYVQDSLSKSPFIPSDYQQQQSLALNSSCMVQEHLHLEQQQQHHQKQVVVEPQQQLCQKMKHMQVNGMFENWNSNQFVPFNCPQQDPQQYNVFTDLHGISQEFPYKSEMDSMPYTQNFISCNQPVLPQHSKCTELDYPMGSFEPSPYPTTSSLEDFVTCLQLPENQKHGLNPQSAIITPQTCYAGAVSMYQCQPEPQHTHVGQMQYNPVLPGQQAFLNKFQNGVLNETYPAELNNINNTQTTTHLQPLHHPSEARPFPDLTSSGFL
row,SMILES,activation
1,CCOCC(=O)Nc1cc(OC)c(Cl)cc1OC,19.9%
2,COC(=O)c1ccc(NC(=O)Nc2ccc(C)cc2)cc1,1.57%
3,CCCCCc1ccc(-c2ccc(C(=O)O)cc2)nc1,-9.97%
4,CC(=O)C1=C(O)C(=O)N(c2ccc(Br)cc2)C1c1ccc([N+](=O)[O-])cc1 (configuration not stated),62.3% (active)
5,CC(Nc1nc(C(F)(F)F)nc2ccccc12)c1cccs1 (configuration not stated),0.19%
6,O=C(CN1C(=O)NC2(CCCC2)C1=O)Nc1cc(C(F)(F)F)ccc1N1CCOCC1,-0.32%
7,Clc1ccc(Cc2nnc(-c3cccs3)o2)cc1,-4.17%
8,COc1ccc(/C=N/Nc2cc(N3CCOCC3)nc(C)n2)c(OC)c1,69.5% (active)
9,CN(C)NC(=O)c1csnc1-c1c(Cl)cccc1Cl,1.27%
10,O=C(COc1ccccc1F)NNC(=O)c1cc(Br)ccc1Cl,4.62%
11,CCCCNC(=O)CSc1nc2n[nH]c(C)c2c(=N)n1-c1cccc(Cl)c1C,13.7%
12,Cc1cc(C)c(S(=O)(=O)c2ccccc2)c(OC(=O)c2c(F)cccc2Cl)n1,-0.47%
13,Oc1ccccc1-c1cc(-c2ccc(Cl)cc2)n[nH]1,52.2% (active)
14,COc1cccc(CNS(=O)(=O)c2ccc3c(c2)N(C(C)=O)CCS3)c1,7.96%
15,CCC(=O)Nc1nc(C)c(C(=O)Nc2cccc(Cl)c2)s1,7.61%
16,COc1ccccc1CCNC(=O)CN1C(=O)NC2(CCCC2)C1=O,-2.06%
17,COc1ccc(CCNC(=O)CN2C(=O)CCSc3ccccc32)c(OC)c1,-0.88%
18,CSc1ncccc1C(=O)NCC(c1ccco1)N1CCCCC1 (configuration not stated),0.96%
19,Cc1cc(Nc2ccc(N3CCOCC3)cc2)c2cccc(C)c2n1,8.99%
20,O=C(CSc1nc(O)c(Cc2ccccc2)c(=O)[nH]1)Nc1nc2c(s1)CCCC2,1.1%
21,O=C(N/N=C/c1ccco1)c1ccc(C(=O)N/N=C/c2ccco2)o1,86% (active)
22,COCCCn1c(SCc2cccc(OC)c2)nc2cc(OC)c(OC)cc2c1=N,11.1%
23,Cc1ccc2c(Cl)c(C(=O)NCCCn3ccnc3)sc2c1,55.7% (active)
24,COc1cccc(NC(=O)CC(c2ccc(OC(C)C)cc2)c2ccccc2OC)c1 (configuration not stated),-0.21%
25,COc1ccc(Cc2nnc(SCC(=O)Nc3ccc(C)c(Cl)c3)[nH]c2=O)cc1,-0.12%
26,O=C1/C(=C\Nc2ccccc2)CCN1c1ncccn1,66.5% (active)
27,Cc1ccc(S(=O)(=O)NC(C)C(=O)NCc2ccc(Cl)cc2)cc1 (configuration not stated),0.98%
